# Measured values published in ChEMBL document CHEMBL2218924, “A broad activity screen in support of a chemogenomic map for kinase signalling research and drug discovery” (Biochem J, 2013).
# What was measured:
# [1] = biological target: Serine/threonine-protein kinase SIK1 (Homo sapiens) (UniProt P57059); conditions: at 10 µM
# [2] = biological target: Serine/threonine-protein kinase 33 (Homo sapiens) (UniProt Q9BYT3); conditions: at 1 µM
# [3] = biological target: Serine/threonine-protein kinase 33 (Homo sapiens) (UniProt Q9BYT3); conditions: at 10 µM
# [4] = biological target: Tyrosine-protein kinase SYK (Homo sapiens) (UniProt P43405); conditions: at 1 µM
# [5] = biological target: Tyrosine-protein kinase SYK (Homo sapiens) (UniProt P43405); conditions: at 10 µM
# [6] = biological target: T1, Serine/threonine-protein kinase TAO1 (Homo sapiens) (UniProt Q7L7X3); conditions: at 1 µM
# T1 sequence (whole entry): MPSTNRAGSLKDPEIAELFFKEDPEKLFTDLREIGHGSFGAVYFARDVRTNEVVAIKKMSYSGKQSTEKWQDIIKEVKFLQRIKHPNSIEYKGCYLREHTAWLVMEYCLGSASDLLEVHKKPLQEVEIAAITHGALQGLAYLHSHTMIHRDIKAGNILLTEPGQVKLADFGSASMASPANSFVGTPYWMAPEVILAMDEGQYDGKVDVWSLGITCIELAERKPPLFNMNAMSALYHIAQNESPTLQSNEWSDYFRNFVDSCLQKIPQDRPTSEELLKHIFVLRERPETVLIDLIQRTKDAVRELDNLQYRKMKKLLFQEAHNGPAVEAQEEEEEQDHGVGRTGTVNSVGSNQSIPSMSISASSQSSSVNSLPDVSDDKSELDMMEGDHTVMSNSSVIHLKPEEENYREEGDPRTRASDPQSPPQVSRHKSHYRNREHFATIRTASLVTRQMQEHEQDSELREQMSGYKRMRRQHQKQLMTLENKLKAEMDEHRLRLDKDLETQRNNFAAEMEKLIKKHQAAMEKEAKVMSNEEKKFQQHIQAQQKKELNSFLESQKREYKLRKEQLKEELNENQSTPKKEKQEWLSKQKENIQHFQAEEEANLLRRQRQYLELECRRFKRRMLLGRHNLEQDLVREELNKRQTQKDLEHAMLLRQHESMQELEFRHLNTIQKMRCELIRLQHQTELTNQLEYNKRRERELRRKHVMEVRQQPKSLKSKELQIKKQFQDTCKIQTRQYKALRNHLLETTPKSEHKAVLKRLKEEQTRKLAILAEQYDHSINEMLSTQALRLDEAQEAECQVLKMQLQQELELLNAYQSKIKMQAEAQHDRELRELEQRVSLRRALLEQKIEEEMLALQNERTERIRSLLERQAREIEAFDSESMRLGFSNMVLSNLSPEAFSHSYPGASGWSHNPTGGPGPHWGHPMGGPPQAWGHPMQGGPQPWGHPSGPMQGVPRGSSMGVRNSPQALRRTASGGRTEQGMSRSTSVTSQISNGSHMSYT
# [7] = biological target: T1, Serine/threonine-protein kinase TAO1 (Homo sapiens); conditions: at 10 µM
# [8] = biological target: T2, Serine/threonine-protein kinase TAO2 (Homo sapiens) (UniProt Q9UL54); conditions: at 1 µM
# T2 sequence (whole entry): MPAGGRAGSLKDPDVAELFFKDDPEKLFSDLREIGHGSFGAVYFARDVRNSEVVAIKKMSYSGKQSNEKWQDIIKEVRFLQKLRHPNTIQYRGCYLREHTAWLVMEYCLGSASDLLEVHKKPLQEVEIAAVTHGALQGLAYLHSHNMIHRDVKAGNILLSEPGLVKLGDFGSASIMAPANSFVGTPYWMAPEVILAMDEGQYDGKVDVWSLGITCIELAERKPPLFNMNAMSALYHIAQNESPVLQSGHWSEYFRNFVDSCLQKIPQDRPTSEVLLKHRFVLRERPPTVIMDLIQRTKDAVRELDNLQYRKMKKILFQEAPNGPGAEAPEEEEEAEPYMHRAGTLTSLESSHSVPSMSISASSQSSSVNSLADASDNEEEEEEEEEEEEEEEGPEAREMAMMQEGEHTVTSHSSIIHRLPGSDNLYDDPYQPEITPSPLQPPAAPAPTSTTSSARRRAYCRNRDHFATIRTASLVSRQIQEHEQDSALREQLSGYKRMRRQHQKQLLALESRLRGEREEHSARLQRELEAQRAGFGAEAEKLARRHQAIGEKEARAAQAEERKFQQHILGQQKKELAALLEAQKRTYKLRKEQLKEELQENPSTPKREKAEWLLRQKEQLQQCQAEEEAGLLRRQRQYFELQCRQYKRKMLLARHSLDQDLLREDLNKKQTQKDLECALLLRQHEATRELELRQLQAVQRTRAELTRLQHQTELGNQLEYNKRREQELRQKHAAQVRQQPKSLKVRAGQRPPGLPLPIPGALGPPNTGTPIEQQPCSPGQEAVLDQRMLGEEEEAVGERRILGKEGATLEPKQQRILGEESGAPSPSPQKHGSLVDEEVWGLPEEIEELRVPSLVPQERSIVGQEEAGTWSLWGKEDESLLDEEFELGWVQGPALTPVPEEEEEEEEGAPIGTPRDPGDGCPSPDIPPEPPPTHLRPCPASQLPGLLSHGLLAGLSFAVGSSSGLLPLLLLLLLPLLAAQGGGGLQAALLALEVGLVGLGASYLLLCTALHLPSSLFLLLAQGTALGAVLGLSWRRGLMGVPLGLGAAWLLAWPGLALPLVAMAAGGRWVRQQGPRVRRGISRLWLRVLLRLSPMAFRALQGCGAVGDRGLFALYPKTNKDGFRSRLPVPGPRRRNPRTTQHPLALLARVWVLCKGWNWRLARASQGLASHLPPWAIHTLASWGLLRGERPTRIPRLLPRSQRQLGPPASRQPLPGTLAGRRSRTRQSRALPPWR
# [9] = biological target: T2, Serine/threonine-protein kinase TAO2 (Homo sapiens); conditions: at 10 µM
# [10] = biological target: T3, Serine/threonine-protein kinase TAO3 (Homo sapiens) (UniProt Q9H2K8); conditions: at 1 µM
# T3 sequence (whole entry): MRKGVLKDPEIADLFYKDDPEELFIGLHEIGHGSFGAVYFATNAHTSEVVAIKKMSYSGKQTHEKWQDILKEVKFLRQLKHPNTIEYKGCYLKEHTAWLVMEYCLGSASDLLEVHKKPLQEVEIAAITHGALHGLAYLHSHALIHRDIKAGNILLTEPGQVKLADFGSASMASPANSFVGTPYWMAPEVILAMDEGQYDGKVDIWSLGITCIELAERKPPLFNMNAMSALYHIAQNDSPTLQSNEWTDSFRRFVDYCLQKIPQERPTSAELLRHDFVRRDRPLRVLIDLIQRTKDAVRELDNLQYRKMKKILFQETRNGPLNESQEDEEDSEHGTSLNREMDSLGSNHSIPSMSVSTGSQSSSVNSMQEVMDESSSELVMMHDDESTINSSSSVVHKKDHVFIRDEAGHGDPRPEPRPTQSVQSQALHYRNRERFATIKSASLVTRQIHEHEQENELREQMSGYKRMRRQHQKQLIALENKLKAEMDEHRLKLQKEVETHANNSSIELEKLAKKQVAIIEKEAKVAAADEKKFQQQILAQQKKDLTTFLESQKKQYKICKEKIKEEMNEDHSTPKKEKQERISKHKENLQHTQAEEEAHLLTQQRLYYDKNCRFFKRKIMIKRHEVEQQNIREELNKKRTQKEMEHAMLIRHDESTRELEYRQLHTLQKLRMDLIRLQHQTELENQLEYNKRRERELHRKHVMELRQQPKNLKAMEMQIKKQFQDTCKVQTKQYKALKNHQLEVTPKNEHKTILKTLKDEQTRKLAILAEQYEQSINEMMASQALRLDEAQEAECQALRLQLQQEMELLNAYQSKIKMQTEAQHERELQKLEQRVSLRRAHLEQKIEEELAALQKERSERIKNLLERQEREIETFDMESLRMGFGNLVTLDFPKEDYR
# [11] = biological target: T3, Serine/threonine-protein kinase TAO3 (Homo sapiens); conditions: at 10 µM
# [12] = biological target: T4, Serine/threonine-protein kinase TBK1 (Homo sapiens) (UniProt Q9UHD2); conditions: at 1 µM
# T4 sequence (whole entry): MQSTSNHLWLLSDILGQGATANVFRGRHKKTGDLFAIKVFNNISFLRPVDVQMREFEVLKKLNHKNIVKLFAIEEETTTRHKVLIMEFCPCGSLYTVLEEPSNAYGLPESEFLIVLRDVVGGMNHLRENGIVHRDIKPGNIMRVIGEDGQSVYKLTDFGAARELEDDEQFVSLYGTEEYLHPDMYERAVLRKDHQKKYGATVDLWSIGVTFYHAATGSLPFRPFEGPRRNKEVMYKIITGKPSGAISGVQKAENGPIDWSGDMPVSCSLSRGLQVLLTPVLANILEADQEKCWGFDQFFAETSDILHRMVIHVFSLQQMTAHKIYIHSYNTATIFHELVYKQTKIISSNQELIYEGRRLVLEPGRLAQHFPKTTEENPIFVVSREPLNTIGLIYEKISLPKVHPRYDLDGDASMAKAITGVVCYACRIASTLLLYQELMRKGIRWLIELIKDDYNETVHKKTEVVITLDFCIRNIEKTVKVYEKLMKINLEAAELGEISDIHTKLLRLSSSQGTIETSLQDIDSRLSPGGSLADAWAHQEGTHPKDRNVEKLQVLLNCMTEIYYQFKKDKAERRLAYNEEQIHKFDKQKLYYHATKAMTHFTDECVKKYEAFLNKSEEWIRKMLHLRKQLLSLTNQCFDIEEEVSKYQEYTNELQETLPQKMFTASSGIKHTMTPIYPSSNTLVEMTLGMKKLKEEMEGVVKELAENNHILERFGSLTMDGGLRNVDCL
# [13] = biological target: T5, Mitogen-activated protein kinase kinase kinase 7 (Homo sapiens) (UniProt O43318); conditions: at 10 µM
# T5 sequence (whole entry): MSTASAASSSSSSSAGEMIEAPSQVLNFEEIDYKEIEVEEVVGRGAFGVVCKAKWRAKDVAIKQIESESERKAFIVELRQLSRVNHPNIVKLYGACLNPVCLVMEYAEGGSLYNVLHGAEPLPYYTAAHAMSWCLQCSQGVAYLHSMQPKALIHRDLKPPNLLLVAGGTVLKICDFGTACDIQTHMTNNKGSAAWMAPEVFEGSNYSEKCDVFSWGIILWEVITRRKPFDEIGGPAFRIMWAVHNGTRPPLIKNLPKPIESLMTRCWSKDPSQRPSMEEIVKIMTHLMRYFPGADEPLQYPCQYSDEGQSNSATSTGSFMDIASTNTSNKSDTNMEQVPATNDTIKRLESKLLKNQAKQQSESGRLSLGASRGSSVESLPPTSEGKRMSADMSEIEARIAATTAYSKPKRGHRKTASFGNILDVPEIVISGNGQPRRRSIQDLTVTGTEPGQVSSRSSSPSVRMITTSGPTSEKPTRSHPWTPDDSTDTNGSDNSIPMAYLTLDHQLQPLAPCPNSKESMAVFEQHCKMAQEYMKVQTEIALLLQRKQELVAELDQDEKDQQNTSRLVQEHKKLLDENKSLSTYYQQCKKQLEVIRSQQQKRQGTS
# [14] = biological target: T5, Mitogen-activated protein kinase kinase kinase 7 (Homo sapiens); conditions: at 1 µM
# Chain of Serine/threonine-protein kinase 33 (Homo sapiens) (Q9BYT3 whole entry, looked up): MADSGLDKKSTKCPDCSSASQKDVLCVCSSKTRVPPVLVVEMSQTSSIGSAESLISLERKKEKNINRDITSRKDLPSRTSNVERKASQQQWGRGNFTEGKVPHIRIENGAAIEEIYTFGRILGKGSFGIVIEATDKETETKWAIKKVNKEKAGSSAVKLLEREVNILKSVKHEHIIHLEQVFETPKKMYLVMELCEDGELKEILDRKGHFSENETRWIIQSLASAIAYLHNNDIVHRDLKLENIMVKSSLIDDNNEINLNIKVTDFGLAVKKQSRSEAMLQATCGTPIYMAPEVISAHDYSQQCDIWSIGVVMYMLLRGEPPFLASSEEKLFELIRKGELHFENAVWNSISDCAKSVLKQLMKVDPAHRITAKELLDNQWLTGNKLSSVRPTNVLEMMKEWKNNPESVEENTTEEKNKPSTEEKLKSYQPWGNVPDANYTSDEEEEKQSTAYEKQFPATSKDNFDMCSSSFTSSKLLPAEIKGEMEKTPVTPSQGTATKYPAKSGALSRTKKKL
# Chain of Serine/threonine-protein kinase SIK1 (Homo sapiens) (P57059 whole entry): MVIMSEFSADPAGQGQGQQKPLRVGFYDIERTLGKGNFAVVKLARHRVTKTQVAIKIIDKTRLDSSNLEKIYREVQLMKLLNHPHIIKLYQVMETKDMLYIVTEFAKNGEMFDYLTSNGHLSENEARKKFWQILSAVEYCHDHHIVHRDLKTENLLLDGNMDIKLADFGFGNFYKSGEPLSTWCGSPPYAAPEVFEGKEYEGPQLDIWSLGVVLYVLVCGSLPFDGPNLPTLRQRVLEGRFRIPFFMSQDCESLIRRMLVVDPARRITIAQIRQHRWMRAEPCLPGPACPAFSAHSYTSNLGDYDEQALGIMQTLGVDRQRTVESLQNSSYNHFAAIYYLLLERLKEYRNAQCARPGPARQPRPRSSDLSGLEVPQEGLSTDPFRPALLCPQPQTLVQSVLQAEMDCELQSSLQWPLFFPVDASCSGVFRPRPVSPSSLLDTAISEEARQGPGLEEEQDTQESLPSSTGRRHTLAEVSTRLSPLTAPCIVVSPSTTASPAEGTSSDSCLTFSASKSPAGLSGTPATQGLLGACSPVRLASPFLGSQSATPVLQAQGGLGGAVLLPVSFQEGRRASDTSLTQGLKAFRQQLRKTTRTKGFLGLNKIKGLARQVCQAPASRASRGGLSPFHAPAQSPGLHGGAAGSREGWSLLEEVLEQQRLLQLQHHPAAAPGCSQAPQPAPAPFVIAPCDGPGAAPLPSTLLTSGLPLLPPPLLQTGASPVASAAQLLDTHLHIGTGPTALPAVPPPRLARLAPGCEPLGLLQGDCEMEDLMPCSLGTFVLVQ
SMILES,residual activity [1] [%],residual activity [2] [%],residual activity [3] [%],residual activity [4] [%],residual activity [5] [%],residual activity [6] [%],residual activity [7] [%],residual activity [8] [%],residual activity [9] [%],residual activity [10] [%],residual activity [11] [%],residual activity [12] [%],residual activity [13] [%],residual activity [14] [%]
Cn1c2ccccc2c2c3c(c4c5ccccc5n(CCC#N)c4c21)CNC3=O,24,6,14,3,5,7,10,10,9,19,16,11,,
O=C1NC(=O)C(c2cn(CCCn3ccnc3)c3ccccc23)=C1Nc1ccccc1,36,75,32,105,67,,37,,,63,19,22,66,
CC(C)[C@H](CO)Nc1nc(Nc2cc(N)cc(Cl)c2)c2ncn(C(C)C)c2n1,18,96,62,,73,92,52,88,73,93,54,97,30,85
COc1ccc(-c2cnc3c(-c4ccsc4)cnn3c2)cc1,2,95,96,127,95,97,97,,,,,97,97,99
COc1ccc(COc2ccc(Cc3cnc(N)nc3N)cc2OC)cc1,111,,,118,,,,100,79,,,61,,
CCN1/C(=C/C(C)=O)Sc2ccc(OC)cc21,,82,58,,,75,46,,,,,70,80,
O=C1NC(=O)C(c2cn(CCCO)c3ncccc23)=C1c1cnccn1,84,,,93,96,86,69,,,83,77,92,81,94
